For test [1], the target named is Glutathione peroxidase 1 (Homo sapiens) (UniProt P07203). Description: Primary qHTS Assay for Inhibitors of Recombinant Selenoprotein Glutathione Peroxidase 1 (GPX1) (AID 1845191). For activity, negative = inhibition: % is set by controls: 0 for no effect and ±100 for the full control effect. Note: nearly all actives have a fitted effect of over 65% in size. Note: potency is the fitted concentration of half-maximal effect. An outline of the steps: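 Recombinant GPX1 (10 nM final) was preincubated with compound for 30 min at room temperature, then reacted with 1 mM GSH, 0.5 mM CHP, 0.5 mM NADPH and 100 nM glutathione reductase; NADPH fluorescence (340/450 nm) was read at 0 and 15 min.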
Sequence of Glutathione peroxidase 1 (Homo sapiens) (P07203 whole entry, looked up): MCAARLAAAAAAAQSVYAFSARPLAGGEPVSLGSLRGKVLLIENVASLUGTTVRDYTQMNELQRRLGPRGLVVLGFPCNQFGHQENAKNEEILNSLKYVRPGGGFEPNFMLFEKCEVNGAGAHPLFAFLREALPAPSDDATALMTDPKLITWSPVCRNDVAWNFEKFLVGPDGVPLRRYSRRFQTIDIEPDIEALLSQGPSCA
A general note: Quantitative high-throughput screening tests each substance at several concentrations.

The target of test [2] is Phospholipid hydroperoxide glutathione peroxidase GPX4 (Homo sapiens) (UniProt P36969). Description: Primary qHTS Assay for Inhibitors of Recombinant Selenoprotein Glutathione Peroxidase 4 (GPX4) (AID 1845192). For activity change, negative = inhibition: series mostly up to about 50 µM; % is set by controls: 0 for no effect and ±100 for the full control effect. Note: nearly all actives have a fitted effect of over 65% in size. Note: potency is the fitted concentration of half-maximal effect. An outline of the steps:
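GR-coupled readout: 100 nM GR, 1 mM GSH, 0.5 mM NADPH; NADPH fluorescence (ex 340/em 450 nm) read at t=0 and after 15 min RT. GPX4 200 nM, preincubated 30 min with compound; substrate 0.5 mM CHP.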

The target in test [3] is Luciferin 4-monooxygenase (Photinus pyralis) (UniProt P08659). Description: Primary firefly luciferase (FLuc) qHTS assay for identification of artifact compounds. (AID 1845220).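 For activity change, negative = inhibition: series mostly up to about 54 µM; plate controls were DMSO vehicle for no effect and no enzyme for full effect.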 Note: nearly all actives have a fitted effect of over 60% in size. An outline of the steps: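 In this counter-screen for luciferase artifacts, test compounds met substrate (10 uM each luciferin and ATP) before 10 nM enzyme started the reaction. Light output was measured 5 min later.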

Here are results for 23 molecules from PubChem BioAssay (NCATS).

Several values for one entry are separate records, joined by “and”; a condition that tells them apart may be missing. Equal entries are not always repeated. Values without a mark were called inactive. Inconclusive results are not listed. Activity calls are given as the source filed them. Calls come from the whole dose curve; as a rule, active = well fitted inhibition curve with a large enough effect; inconclusive = small, poorly fitted or top-dose-only effect; inactive = flat fitted curve, though single readings scatter.

Sequence of Phospholipid hydroperoxide glutathione peroxidase GPX4 (Homo sapiens) (P36969 whole entry, looked up): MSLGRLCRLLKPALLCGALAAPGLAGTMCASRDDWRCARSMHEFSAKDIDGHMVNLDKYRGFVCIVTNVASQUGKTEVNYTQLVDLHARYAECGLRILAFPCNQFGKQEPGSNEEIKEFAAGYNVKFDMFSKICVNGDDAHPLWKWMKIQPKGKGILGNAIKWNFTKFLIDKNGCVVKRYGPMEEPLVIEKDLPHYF

In the case of `CC1=CC(=O)C[C@H]2[C@@H]1CC[C@@H](C)[C@]21CO[C@H](c2ccoc2)C1=O`, the Potency entry in test [1], in test [2] and in test [3] was “inactive” each time.

For the molecule `COc1c(C)c(C(=O)c2ccc(N)c(C(=O)O)c2)n2ccccc12`, the Potency entry in test [1], in test [2] and in test [3] was “inactive” throughout.

For the molecule `CC1=CC2(O)/C=C/C(C)(O)CC(O)/C=C/C(=O)OC23C(=O)NC(CC(C)C)C3C1C` (centres undefined), the Potency entry in test [1], in test [2] and in test [3] was “inactive” each time.

As for `COC1=CC(=O)O[C@@H](/C=C/c2ccccc2)[C@@H]1O`, the Potency result in test [1], in test [2] and in test [3] was “inactive” each time.

Turning to `CC(C#N)C(C)O[C@@H]1O[C@H](CO)[C@@H](O)[C@H](O)[C@H]1O` (some centres undefined), the Potency entry in test [1], in test [2] and in test [3] was “inactive” throughout.

For `C=C1C[C@]23C[C@H]1CC[C@H]2[C@]1(C)CCC[C@@]2(CO)C(=O)O[C@H]([C@H]21)[C@@H]3O`, the Potency entry in test [1], in test [2] and in test [3] was “inactive” throughout.

Take `CC1CCC2(C(=O)OC3OC(CO)C(O)C(O)C3O)CCC3(C)C(=CCC4C5(C)CC(O)C(O)C(C)(C(=O)O)C5CCC43C)C2C1(C)O` (centres undefined): the Potency result in test [1], in test [2] and in test [3] was “inactive” in each case.

For the molecule `CC[C@H](/C=C/[C@@H](C)[C@H]1CC[C@H]2[C@@H]3CC=C4C[C@@H](O)CC[C@]4(C)[C@H]3CC[C@]12C)C(C)C`, the activity, negative = inhibition in test [1] is -3.99% [at 4.49 µM]. The activity change, negative = inhibition is 1.85% [at 4.52 µM] in test [2] and 2.1% [at 6.45 µM] in test [3].

Consider `c1ccc(C(OC2CCN(CCCc3nn[nH]n3)CC2)c2ccccc2)cc1`, for which the Potency entry in test [1], in test [2] and in test [3] was “inactive” each time.

In the case of `CC(C)Nc1cc(-c2c[nH]c(C(=O)N[C@H](CO)c3cccc(Cl)c3)c2)c(Cl)cn1`, the Potency result in test [1], in test [2] and in test [3] was “inactive” each time.

With `C[C@@H]1O[C@@H](O[C@H]2[C@H](O[C@H]3CO[C@@H](O[C@H]4CC[C@@]5(C)C(CC[C@]6(C)C5CC[C@]57OC[C@@]8(CC[C@](C)(CO)CC85)[C@H](O)C[C@]76C)C4(C)C)[C@H](O[C@@H]4O[C@H](CO)[C@@H](O)[C@H](O)[C@H]4O)[C@H]3O)O[C@H](CO)[C@@H](O)[C@@H]2O)[C@H](O)[C@H](O)[C@H]1O` (some centres undefined), the Potency entry in test [1] and in test [2] was “inactive” in each case. In test [3], the activity change, negative = inhibition was 0.85% [at 11.6 µM].

Turning to `CCCC(N[C@@H](C)C(=O)N1[C@H](C(=O)O)C[C@@H]2CCCC[C@@H]21)C(=O)OCC` (some centres undefined), the Potency entry in test [1], in test [2] and in test [3] was “inactive” each time.

Turning to `COc1cc([C@H]2OC[C@@H]3[C@@H](c4ccc(O[C@@H]5O[C@H](CO)[C@@H](O)[C@H](O)[C@H]5O)c(OC)c4)OC[C@]23O)ccc1O`, the Potency result in test [1], in test [2] and in test [3] was “inactive” in each case.

As for `O=C(NC[C@H](O)CN1CCc2ccccc2C1)c1cc(NC2COC2)ncn1`, the Potency result in test [1], in test [2] and in test [3] was “inactive” throughout.

For the molecule `COc1c2c(c(C)c3c1C(=O)OC3)O[C@@]1(C)C[C@@H](O)[C@]34O[C@](OC)(CC[C@]3(C)[C@H]1C2)OC4(C)C`, the Potency result in test [1], in test [2] and in test [3] was “inactive” throughout.

Turning to `C[C@@H]1O[C@@H](O[C@H]2[C@H](OC(=O)[C@]34CCC(C)(C)C[C@H]3C3=CCC5[C@@]6(C)C[C@H](O)[C@H](O[C@@H]7O[C@H](CO)[C@@H](O[C@@H]8O[C@H](CO)[C@@H](O)[C@H](O)[C@H]8O)[C@H](O)[C@H]7O)[C@@](C)(CO)C6[C@H](O)C[C@@]5(C)[C@]3(C)C[C@H]4O)OC[C@H](O)[C@@H]2O)[C@H](O)[C@H](O)[C@H]1O[C@@H]1OC[C@@H](O)[C@H](O[C@@H]2OC[C@](O)(CO)[C@H]2O)[C@H]1O` (some centres undefined), in test [1], the activity, negative = inhibition is -19.6% [at 9.52 µM]. In addition, the figures for the activity change, negative = inhibition in test [2] and in test [3] were -11% [at 9.73 µM] and -27.8% [at 11.6 µM], respectively.

In the case of `CC(/C=C/C1(O)C(C)CC(O)CC1(C)C)OC1OC(CO)C(O)C(O)C1O` (centres undefined), the Potency entry in test [1], in test [2] and in test [3] was “inactive” throughout.

For `CO/N=C(/C(=O)N[C@@H]1C(=O)N2C(C(=O)O)=C(CSC(=O)c3ccco3)CS[C@H]12)c1csc(N)n1`, the Potency is 8.06 µM (active) and 7.18 µM (active) in test [1]; 7.08 µM (active) in test [2]. In test [3], the Potency entry is “inactive”.

On to `CC1=C2C=C(CO)C(CO)CCC2(C)CCC1=O` (centres undefined), for which the Potency result in test [1], in test [2] and in test [3] was “inactive” throughout.

In the case of `CC1CCC2C(C(=O)O)=CC3CC(C)(C)CC132` (centres undefined), the Potency entry in test [1], in test [2] and in test [3] was “inactive” throughout.

As for `C[C@@H]1C[C@H](O)/C=C/[C@H](O)[C@@H](O)CC(=O)O1`, the Potency result in test [1], in test [2] and in test [3] was “inactive” in each case.

Turning to `O=C(OCC12OC1C=CC(OC(=O)c1ccccc1)C2O)c1ccccc1` (centres undefined), the Potency result in test [1], in test [2] and in test [3] was “inactive” throughout.

For the molecule `C=C1C2(CCC(=O)OC2(C)C)CC(OC(=O)/C(C)=C/C)C2(C)C13OC14C(=O)OC(C)(C(=O)C12C(=O)OC4C)C3OC(C)=O` (centres undefined), the Potency entry in test [1], in test [2] and in test [3] was “inactive” throughout.
